Screening data (PubChem)
ELG1 genotox: genotoxicity induction in ELG1-luciferase HEK293T cells. HEK293T ELG1-luciferase reporter, luminescence, 16 h. Potency, µM (series often up to 46 µM), usual class: activators. 330,000 compounds, 1.3% hits; note: nearly all actives have a fitted effect of over 60% in size
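Reporter readout depends on ELG1 protein level, which increases with genetic stress. After 16 hr compound exposure at 37 °C, luciferase activity was quantified using ONE-Glo.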
Rab9 prom act: activators of Rab9 promoter; Huh7 Rab9 promoter-luciferase reporter, luminescence, 24 h; Potency, µM (top dose mostly 9.22 µM), usual class: activators; 320,000 compounds, 2.8% hits; note: nearly all actives have a fitted effect of over 60% in size
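Stable Rab9-luc Huh7, 1500 cells/well, 2 h settle; cmpd in DMSO, 24 h, 37 °C/5% CO2; luciferase reagent 10 min RT; luminescence.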
NPC1 promoter act: NPC1 promoter activation; Potency, µM (series often up to 9.22 µM), hits mostly activators; Huh7 NPC1 promoter luciferase reporter, 24 h; AID 485313; 320,000 compounds, 2.4% hits; note: nearly all actives have a fitted effect of over 60% in size
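Cells: Huh7 expressing luciferase under the NPC1 promoter, 1500/well. Seeded 2 h, compound added, incubated 24 h at 37 °C. Luciferase reagent, 10 min ambient, then luminescence.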
SMN2 splice up: SMN2 splice variant enhancement; HEK293 SMN2-luciferase splicing reporter, luminescence, 30-36 h; Potency, µM (titrated, usually from 46.1 µM), most hits filed as activators; AID 1458; 210,000 compounds, 2.8% hits; note: nearly all actives have a fitted effect of over 55% in size
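HEK293 cells carry an SMN2 minigene-luciferase reporter in which exon 7 inclusion puts luciferase in frame. Cells were seeded at 2000 cells/well, attached for 10-12 hours, then exposed to compounds for 30-36 hours at 37C before ONE-Glo luminescence.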
ELG1 DNA repair: blocks ELG1-dependent DNA repair in HEK293T cells; HEK293T ELG1-luciferase reporter, luminescence, 16 h; DNA damage induced by 5-fluorouridine; Potency, µM (doses to about 46.1 µM), actives largely listed as inhibitors; 330,000 compounds, 2.3% hits; AID 504467; note: nearly all actives have a fitted effect of over 55% in size
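Reporter activity after DNA damage by 5-fluorouridine is monitored. Compound-treated cells incubate 16 hr at 37 °C, then ONE-Glo is added for 30 min before luminescence reading.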
FLuc modulator: counter-screen for miR-21 project: firefly luciferase inhibitors or activators; 360,000 compounds, 6.9% hits; Potency, µM (doses to about 57.5 µM), usual class: inhibitors; P08659; purified FLuc, Km substrates, luminescence inhibition; note: nearly all actives have a fitted effect of over 55% in size
Target sequence (P08659 whole entry, looked up): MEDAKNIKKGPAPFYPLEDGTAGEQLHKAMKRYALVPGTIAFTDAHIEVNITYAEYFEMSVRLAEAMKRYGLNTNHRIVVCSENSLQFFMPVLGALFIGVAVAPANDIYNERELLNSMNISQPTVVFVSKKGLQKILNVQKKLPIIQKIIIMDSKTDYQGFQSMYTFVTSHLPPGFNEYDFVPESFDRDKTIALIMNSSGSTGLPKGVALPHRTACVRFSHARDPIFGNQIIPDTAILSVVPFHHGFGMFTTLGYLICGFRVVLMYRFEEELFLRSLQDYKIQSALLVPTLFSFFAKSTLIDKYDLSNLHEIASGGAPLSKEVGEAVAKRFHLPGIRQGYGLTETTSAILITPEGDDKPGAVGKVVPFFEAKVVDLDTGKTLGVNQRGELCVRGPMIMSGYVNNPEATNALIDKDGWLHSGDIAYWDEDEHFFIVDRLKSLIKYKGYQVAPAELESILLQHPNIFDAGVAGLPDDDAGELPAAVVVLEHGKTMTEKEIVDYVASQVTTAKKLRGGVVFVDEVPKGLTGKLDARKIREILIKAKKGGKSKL
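Biochemical qHTS of compounds, final roughly 60 µM downward over six points, against 10 nM purified firefly luciferase using Km concentrations of substrates (10 uM D-luciferin, 10 uM ATP) in Tris acetate pH 7.5 buffer; luminescence output.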
Each line names hits and unclear results; the compound was inactive in the other large screens. Hits are enriched below; roughly 9.3% of the tested compounds scored in any of these assays. Calls come from the whole dose curve; as a rule, active = well fitted curve in the direction sought with a large enough effect; inconclusive = small, poorly fitted or top-dose-only effect, or another doubt; inactive = no such curve, though single readings can be large; an effect the other way counts as inactive or inconclusive.

O=Nc1c(-c2cccc([N+](=O)[O-])c2)nc2ncccn12	none (no result: SMN2 splice up)
O=C(Nc1nnc(S(=O)(=O)N2CCCC2)s1)c1ccccc1Cl	FLuc modulator 4.8µM (no result: SMN2 splice up)
O=C(Nc1nc2c(Br)cc(Br)cc2c(=O)s1)c1ccco1	none (no result: SMN2 splice up)
S=C(Nc1ccccc1)N1N=CCC1c1ccccc1 (configuration not stated)	ELG1 genotox inconclusive, ELG1 DNA repair inconclusive, FLuc modulator 16.9µM
Cc1cc(C)c2c(N)c(C(=O)c3ccc(Cl)cc3Cl)sc2n1	ELG1 DNA repair 10µM
CCCc1c(C(=O)NNc2ccc(C)cc2)cnn1-c1ccccc1	ELG1 DNA repair 7.3µM (no result: SMN2 splice up)
CCc1ccc(S(=O)(=O)c2nnn3c2nc(NCc2ccccc2)c2cc(Cl)ccc23)cc1	none (no result: ELG1 genotox, Rab9 prom act, NPC1 promoter act, ELG1 DNA repair)
COc1ccc(-n2nc(C(=O)NCC(=O)N3CCN(Cc4ccccc4)CC3)c3ccccc3c2=O)cc1OC	ELG1 DNA repair inconclusive, FLuc modulator inconclusive (no result: SMN2 splice up)
CCOC(=O)CCc1c(C)c2ccc(OCc3ccc([N+](=O)[O-])cc3)cc2oc1=O	none
Cc1ccc2nc3c(cc2c1)c(NS(=O)(=O)c1ccccc1)nn3CC(C)C	none
CCOC(=O)c1cc(=O)n2c(nc3ccccc32)[nH]1	Rab9 prom act inconclusive, ELG1 DNA repair inconclusive, FLuc modulator 24µM (no result: SMN2 splice up)
Cc1cc(C)c2nc(NC(=O)c3ccc([N+](=O)[O-])o3)sc2c1	ELG1 DNA repair inconclusive, FLuc modulator inconclusive (no result: SMN2 splice up)
COc1ccc(S(=O)(=O)Nc2cccc(-c3ccc(N4CCCC4)nn3)c2)cc1F	FLuc modulator 13µM (no result: ELG1 genotox, Rab9 prom act, NPC1 promoter act, SMN2 splice up, ELG1 DNA repair)
COC(=O)C1=C(O)/C(=C\c2cc(C)n(-c3ccccc3F)c2C)N=C1C	ELG1 genotox inconclusive, FLuc modulator 0.85µM
CN(C(=O)c1cc2c(=O)n3ccccc3nc2n1C)C1CCCCC1	ELG1 genotox 4.6µM, Rab9 prom act 3.2µM, NPC1 promoter act 2µM, ELG1 DNA repair inconclusive, FLuc modulator 12µM (no result: SMN2 splice up)
Cc1ccc(CN2CC(=O)N3[C@H]4c5cc(C)ccc5OC[C@@H]4[C@H](c4ccccc4)[C@]3(C)C2=O)cc1	none (no result: SMN2 splice up)
O=C(O/N=C/C1=C(Cl)c2ccccc2CC1)c1ccc(F)cc1	FLuc modulator 6.75µM
CCOc1ccc(-c2cc(-c3nc(-c4cc(OC)c(OC)c(OC)c4)no3)[nH]n2)cc1	FLuc modulator 21.3µM (no result: ELG1 genotox, Rab9 prom act, NPC1 promoter act, SMN2 splice up, ELG1 DNA repair)
CC(=O)N1CCc2cc(S(=O)(=O)N3CCc4ccccc43)ccc21	none (no result: SMN2 splice up)
COc1ccc(-c2c(NC(=O)CC(C)C)n(C)c3ccccc3c2=O)cc1OC	none (no result: SMN2 splice up)
CCOc1ccc(S(=O)(=O)Nc2cccc(-c3ccc(N4CCC(C)CC4)nn3)c2)cc1	FLuc modulator 2.7µM (no result: ELG1 genotox, Rab9 prom act, NPC1 promoter act, SMN2 splice up, ELG1 DNA repair)
COc1ccc(N2CCN(C(=O)c3cc4ccccc4o3)CC2)cc1	none (no result: SMN2 splice up)
CC1=NNC(=O)/C1=C\c1cn(-c2ccccc2)nc1-c1ccc(Cl)cc1	ELG1 DNA repair 9.2µM
Cc1c(C(N)=O)sc2ncn(CC(=O)NCCc3ccccc3)c(=O)c12	none (no result: SMN2 splice up)
COc1cc(N=Nc2cccc(S(N)(=O)=O)c2)c2ccccc2c1N	ELG1 genotox inconclusive, SMN2 splice up inconclusive, ELG1 DNA repair inconclusive, FLuc modulator 19µM
Cn1c(C(=O)O)c(CC(=O)Nc2ccc3c(c2)OCCO3)c2ccccc21	ELG1 genotox inconclusive, ELG1 DNA repair inconclusive, FLuc modulator 19µM
O=C(O)c1ccc(COc2ccc(CO)cc2Cl)cc1	ELG1 genotox 9.2µM, Rab9 prom act 4.5µM, NPC1 promoter act inconclusive, SMN2 splice up inconclusive, ELG1 DNA repair inconclusive, FLuc modulator 5.4µM
CC1CCCN(c2nc(-c3ccccc3O)nc3ccccc23)C1 (configuration not stated)	none (no result: ELG1 genotox, Rab9 prom act, NPC1 promoter act, ELG1 DNA repair)
